Data as given in PubChem BioAssay (Tox21).
Records with an inconclusive call do not appear. Calls of active or inactive are those of the source. Unless noted, calls follow the shape of the full dose curve.

Legend:
[1] = qHTS assay to identify small molecule antagonists of the estrogen related receptor signaling pathway with the pleiotropic PPARgamma coactivator (PGC) from Tox21 10K library - cell viability counter screen (AID 1224840; active = well fitted cell-killing curve with a large enough effect in the repeat runs, not every such curve was filed as active; also: nearly all actives have a fitted effect of over 40% in size); conditions: PGC/ERR reporter cells viability, CellTiter-Fluor, 17.5 h; series mostly up to 92.4 µM
Procedure, shortened: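 Step one, plate 2,000 PGC/ERR cells per well; step two, incubate 6 h at 37 C/5% CO2; step three, pin-transfer compounds; step four, incubate 17.5 h; step five, add CellTiter-Fluor and read fluorescence after 30 min.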

[2] = biological target: Thyrotropin receptor (Homo sapiens) (UniProt P16473); assay: qHTS assay to identify small molecule agonists of the thyroid stimulating hormone receptor (TSHR) signaling pathway (AID 1224843); conditions: TSHR-HEK293 cells, cAMP HTRF, agonist mode, 30 min; series mostly up to 92.4 µM; also: nearly all actives have a fitted effect of over 45% in size
Sequence of Thyrotropin receptor (Homo sapiens) (P16473 whole entry, looked up): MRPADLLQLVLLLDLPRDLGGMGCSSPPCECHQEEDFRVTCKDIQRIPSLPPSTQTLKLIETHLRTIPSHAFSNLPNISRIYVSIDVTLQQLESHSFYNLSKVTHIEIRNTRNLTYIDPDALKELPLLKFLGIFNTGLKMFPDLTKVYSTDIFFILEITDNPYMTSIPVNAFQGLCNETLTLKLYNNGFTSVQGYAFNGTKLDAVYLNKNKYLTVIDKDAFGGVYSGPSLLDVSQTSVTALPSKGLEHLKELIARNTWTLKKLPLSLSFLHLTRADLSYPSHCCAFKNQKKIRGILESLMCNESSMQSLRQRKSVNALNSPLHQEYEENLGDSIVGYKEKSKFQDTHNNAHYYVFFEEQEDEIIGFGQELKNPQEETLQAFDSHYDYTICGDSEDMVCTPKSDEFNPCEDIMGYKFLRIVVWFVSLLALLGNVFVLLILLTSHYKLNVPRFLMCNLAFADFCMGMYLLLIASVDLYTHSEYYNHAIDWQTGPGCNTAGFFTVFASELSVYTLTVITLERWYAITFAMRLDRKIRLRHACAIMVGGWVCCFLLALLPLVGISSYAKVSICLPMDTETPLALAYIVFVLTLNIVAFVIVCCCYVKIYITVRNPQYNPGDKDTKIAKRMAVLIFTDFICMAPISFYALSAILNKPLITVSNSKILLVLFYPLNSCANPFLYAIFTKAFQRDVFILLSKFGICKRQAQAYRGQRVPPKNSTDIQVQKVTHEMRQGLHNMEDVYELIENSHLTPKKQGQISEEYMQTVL
Procedure, shortened: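 Screening of the Tox21 10K collection used HEK293 cells engineered with TSHR at 800 cells per well. After a 30-min room-temperature compound exposure, HTRF cAMP reagents were added and fluorescence recorded 1 h later.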

[3] = qHTS assay to identify small molecule agonists of the hypoxia (HIF-1) signaling pathway - cell viability counter screen (AID 1224844); conditions: HRE-bla ME-180 viability, CellTiter-Glo luminescence, 17 h; series mostly up to 76.8 µM; also: nearly all actives have a fitted effect of over 50% in size
Procedure, shortened: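 Tox21 10K compounds were added to HRE-bla ME-180 cells (0.5% dialyzed FBS) and incubated 17 hrs at 37C; ATP-based CellTiter-Glo luminescence then reported cell viability in the same wells.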

[4] = qHTS assay to identify small molecule agonists of H2AX (AID 1224845; active = well fitted activation curve with a large enough effect in the signal ratio in the repeat runs, not every such curve was filed as active; the % refers to the signal ratio); conditions: CHO-K1 phospho-H2AX Ser139 HTRF, 3 h; series mostly up to 154 µM
Procedure, shortened: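 Phospho-H2AX Ser139 measured by HTRF (ex 320 nm; em 665 and 620 nm) after 24 hr antibody incubation. Compounds, 15 concentrations, 0.76% DMSO, were applied to CHO-K1 cells for 3hr at 37C before lysis.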

[5] = qHTS assay to identify small molecule agonists of the hypoxia (HIF-1) signaling pathway (AID 1224846; active = well fitted activation curve with a large enough effect in the signal ratio in the repeat runs, not every such curve was filed as active; the % refers to the signal ratio); conditions: HRE-bla ME-180 cells, beta-lactamase ratio, 17 h; series mostly up to 76.8 µM
Procedure, shortened: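 Steps: seed ME-180 HRE-bla cells (2,000/well, 0.5% dialyzed FBS); incubate 5 hrs at 37C; pin-transfer compounds or DMSO; incubate 17 hrs; add LiveBLAzer B/G substrate CCF4-AM; measure reporter activation by FRET.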

[6] = qHTS assay to identify small molecule agonists of H2AX - cell viability counter screen (AID 1224847); conditions: CHO-K1 viability, CellTiter-Glo luminescence, 3 h; series mostly up to 154 µM;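 also: wild-type CHO-K1 cells; top concentration of the series differs between compounds; nearly all actives have a fitted effect of over 30% in size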
Procedure, shortened: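 Cells plated first: CHO-K1, 1000 per well in 10% FBS medium, incubated overnight at 37C. Then 15-point compound titration added (final DMSO 0.76%) for 3 hr. Finally CellTiter-Glo added and luminescence read.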
% is scaled to controls: 0 for no effect and ±100 for the full control effect.

O=C[C@@H](O)[C@H](O)[C@H](O)CO
inactive: outcome [1] | Potency [2] | outcome [3] | outcome [4] | outcome [5] | outcome [6]

CCOC(=O)[C@H](CCc1ccccc1)N[C@H]1CS[C@H](c2cccs2)CN(CC(=O)O)C1=O
inactive: outcome [1] | Potency [2] | outcome [3] | outcome [4] | outcome [5] | outcome [6]

CC(O)C(CO)C(C)O (configuration not stated)
inactive: outcome [1] | Potency [2] | outcome [3] | outcome [4] | outcome [5] | outcome [6]

CCCCCCCCC1CO1 (configuration not stated)
inactive: outcome [1] | Potency [2] | outcome [3] | outcome [4] | outcome [5] | outcome [6]

CCCCC(O)/C=C(C)/C=C/C=C/C(=O)N1CCCC1=O (configuration not stated)
inactive: outcome [1] | Potency [2] | outcome [3] | outcome [4] | outcome [5] | outcome [6]

CCCC[O][Al]([O]CCCC)[O]CCCC
inactive: outcome [1] | Potency [2] | outcome [3] | outcome [4] | outcome [5] | outcome [6]

CNC(C)=O
inactive: outcome [1] | Potency [2] | outcome [3] | outcome [4] | outcome [5] | outcome [6]

C=CCN1CCc2nc(N)sc2CC1
inactive: outcome [1] | Potency [2] | outcome [3] | outcome [4] | outcome [5] | outcome [6]

CC(C)(O)CCCC1=CCC(C=O)CC1 (configuration not stated)
inactive: outcome [1] | Potency [2] | outcome [3] | outcome [4] | outcome [5] | outcome [6]

Cc1cc(O)c(Cl)cc1C
inactive: outcome [1] | Potency [2] | outcome [3] | outcome [4] | outcome [5] | outcome [6]

CN(C)CCCN(C)C
inactive: viability change, negative = cytotoxic [1] 4.04% [at 8.39 µM] | activation [2] -10.3% [at 8.39 µM] | activity change, negative = cytotoxicity [3] 11.5% [at 6.97 µM] | activation (H2AX phosphorylation) [4] 0.536% [at 14 µM] | activation [5] -0.634% [at 7.01 µM] | activity change, negative = cytotoxicity [6] 0.19% [at 14 µM]

CCOc1ccccc1OCCN[C@H](C)Cc1ccc(OC)c(S(N)(=O)=O)c1
inactive: outcome [1] | Potency [2] | outcome [3] | outcome [4] | outcome [5] | outcome [6]

Cc1nc2ccc(Cl)cc2[nH]1
inactive: outcome [1] | Potency [2] | outcome [3] | outcome [4] | outcome [5] | outcome [6]

CCN(CC)CC(=O)Oc1ccc(NC(C)=O)cc1
inactive: outcome [1] | Potency [2] | outcome [3] | outcome [4] | outcome [5] | outcome [6]

O=C(OOC(=O)c1ccccc1)c1ccccc1
inactive: outcome [1] | Potency [2] | outcome [3] | outcome [4] | outcome [5] | outcome [6]

COC(=O)c1cc(Cl)c(NC(C)=O)cc1OC
inactive: outcome [1] | Potency [2] | outcome [3] | outcome [4] | outcome [5] | outcome [6]

Cc1ccccc1C#N
inactive: outcome [1] | Potency [2] | outcome [3] | outcome [4] | outcome [5] | outcome [6]

C[C@H]1COc2c(C3(N)CC3)c(F)cc3c(=O)c(C(=O)O)cn1c23
inactive: outcome [1] | Potency [2] | outcome [3] | outcome [4] | outcome [5] | outcome [6]

Cc1ccc2ccccc2n1
inactive: outcome [1] | Potency [2] | outcome [3] | outcome [4] | outcome [6]

O=C1c2ccccc2C(=O)N1CO
inactive: outcome [1] | Potency [2] | outcome [3] | outcome [4] | outcome [6]

CCCCN(CCCC)CCCCCCN(CCCC)CCCC
inactive: outcome [1] | Potency [2] | outcome [3] | outcome [4] | outcome [5] | outcome [6]

O=C1CC2(CCCC2)CC(=O)N1CCNCC1COc2ccccc2O1 (configuration not stated)
inactive: outcome [1] | Potency [2] | outcome [3] | outcome [4] | outcome [5] | outcome [6]

CC(C)CC(O)Cc1ccccc1 (configuration not stated)
inactive: outcome [1] | Potency [2] | outcome [3] | outcome [4] | outcome [5] | outcome [6]

CCCCC(CC)CCC(CC(C)C)OS(=O)(=O)O (configuration not stated)
inactive: outcome [1] | Potency [2] | outcome [3] | outcome [4] | outcome [5] | outcome [6]
